Experimental findings from PubChem BioAssay (NCATS) are described below.

Results filed as inconclusive are left out. Entries that show only a call come without a potency. Activity calls are given as the source filed them. The call rests on the fitted dose curve; in most records, active means well fitted curve in the direction sought with a large enough effect; inconclusive means small, poorly fitted or top-dose-only effect, or another doubt; inactive means no such curve, though single readings can be large; an effect the other way counts as inactive or inconclusive.

The target in assay [1] is Aldehyde dehydrogenase, mitochondrial (Homo sapiens) (UniProt P05091). The assay can be described thus: qHTS for Inhibitors of the Aldehyde Dehydrogenase Family (ALDH2) Primary screen (AID 2061308). Further: nearly all actives have a fitted effect of over 55% in size.
Assay [2] deals with Retinaldehyde dehydrogenase 3 (Homo sapiens) (UniProt P47895). The experiment in a line: qHTS for Inhibitors of the Aldehyde Dehydrogenase Family (ALDH1A3) Primary screen (AID 2061315). (qHTS replaces the single test concentration by a dilution series.)

For the molecule `Cc1ccccc1C(=O)N1CCc2cc(N3CCC(NC(=O)Cc4ccccc4)C3)ccc21` (configuration not stated), the Potency entry in assay [1] and in assay [2] was “inactive” throughout.
`CCOc1ccc(CCNC(=O)c2cc3ccccc3n2CCN2CCOCC2)cc1OCC`: the Potency entry in assay [1] and in assay [2] was “inactive” each time.
Regarding `O=S(=O)(Nc1ccccc1)c1ccc(NCc2ccc(Br)cc2O)cc1`, the Potency result in assay [1] and in assay [2] was “inactive” in each case.
Turning to `C[C@@H](CN1CCC(n2c(=O)[nH]c3cc(Br)ccc32)CC1)NC(=O)[C@@H]1C[C@H]1c1ccccc1`, the Potency result in assay [1] and in assay [2] was “inactive” throughout.
For the molecule `C[C@]12CC[C@@H](O[C@@H]3O[C@H](CO)[C@@H](O)[C@H](O)[C@H]3O)C[C@@]1(O)CCC1C2CC[C@]2(C)[C@@H](C3=CC(=O)OC3)CC[C@]12O` (some centres not stated), the Potency result in assay [1] and in assay [2] was “inactive” each time.
Regarding `O=C(Nc1ncc(Cc2ccc(C(F)(F)F)cc2)s1)c1cnc(-c2ccccc2)o1`, the Potency entry in assay [1] and in assay [2] was “inactive” in each case.
Turning to `O=C(Nc1ncc(Cc2ccc(C(F)(F)F)cc2)s1)c1cn(-c2ccccc2)cn1`, the Potency entry in assay [1] and in assay [2] was “inactive” in each case.
In the case of `Cc1cc(-c2nnc3n2CCCCC3)c(C)n1-c1ccc(C(C)(C)C)cc1`, the Potency entry in assay [1] and in assay [2] was “inactive” each time.
Take `C[C@@H]1[C@H](O)[C@@H](C)/C=C/C=C/CC/C=C/C=C/C=C/C=C/[C@H](O[C@H]2O[C@@H](C)[C@H](O)[C@@H](N)[C@H]2O)C[C@@H]2O[C@](O)(C[C@@H](O)[C@H](O)CC[C@@H](O)C[C@@H](O)C[C@@H](O)CC(=O)O[C@H]1C)C[C@H](O)[C@H]2C(=O)O`: the Potency entry in assay [1] and in assay [2] was “inactive” in each case.
As to `CC(=O)Nc1ncc(S(=O)(=O)N2CCOCC2)s1`, the Potency entry in assay [1] and in assay [2] was “inactive” each time.
In the case of `C[C@H]1CC[C@@H]2[C@@H](C)[C@H]3[C@H](C[C@H]4[C@@H]5CC=C6CC(O[C@@H]7O[C@H](CO)[C@@H](O)[C@H](O[C@@H]8O[C@H](CO)[C@@H](O)[C@H](O)[C@H]8O)[C@@H]7O[C@@H]7O[C@@H](C)[C@H](O)[C@@H](O)[C@H]7O)CC[C@]6(C)[C@H]5CC[C@]34C)N2C1` (some centres not stated), the Potency entry in assay [1] and in assay [2] was “inactive” throughout.
